MITF TRPM1 HTS: MITF TRPM1 promoter activation in melanoma cells | SK-MEL-5 TRPM1-promoter luciferase, 24 h; % of positive control, neutral wells = 0 | activation, % at 12.5 µM | 0.75% of 300,000 active | AID 588334;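 active = mean activation of at least 80% with every replicate also reaching 80%; inconclusive = mean reaches 80% but some replicate falls short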;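 note: 0% = neutral control wells and 100% = parthenolide positive control wells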
esBAF inh: SWI/SNF esBAF complex inhibition; 2% of 350,000 active; AID 602393; reporter increase, % at 12.5 µM; mouse ES cells, Bmi1-luciferase knock-in reporter, 24 h; 100% = twice the neutral-well signal; in the data active = activation above about 40%; inconclusive = no clear call, values can overlap the other calls;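 note: 0% = median of the plate's neutral control wells and 100% = double that signal; a rise in the Bmi1 reporter signal indicates esBAF inhibition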
C2C12 statin: suppression of simvastatin myotoxicity; AID 602340; C2C12 myotubes + simvastatin, ATP luminescence, 48 h; scaled: DMSO 0, geranylgeraniol control 100; rescue of ATP level, % at 7.49 µM; 0.78% of 330,000 active;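 active = mean ATP rescue above about 67%, or every replicate alone reaching that limit, limit read from the data, passing the limit was not always enough; inconclusive = no clear call, values can overlap the other calls; inactive = mean under the limit and some replicate under it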;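 note: myotubes were challenged with 10 µM simvastatin during compound exposure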
Wnt act: activates Wnt/beta-catenin signaling in a reporter cell assay; activator, plate reader; activation, % at 9.35 µM; 1.2% of 300,000 active; AID 743398; in the data active = activation above about 30%, passing the limit was not always enough; inconclusive = no clear call, values can overlap the other calls;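 note: 0% = neutral control wells and 100% = positive control wells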
The depositor's hits bear a star; ? = inconclusive; . = not tested or not shown; ! = a repeat was not active. Hits are enriched below; roughly 3% of the tested compounds scored in any of these assays.

SMILES	MITF TRPM1 HTS	esBAF inh	C2C12 statin	Wnt act
CCNC(=O)[C@@H]1[C@@H](CO)[C@@H]2Cn3c(ccc(-c4ccccc4F)c3=O)[C@@H]2N1C(C)=O	.	4.2	5.7	.
Cc1ccc2cc3cc(C(=O)N4CC(C)CC(C)C4)oc3nc2c1 (centres undefined)	66.8	-15.3	-2.8	21.1
C[C@@H]1CN([C@@H](C)CO)C(=O)Cc2cc(NC(=O)NC3CCCCC3)ccc2O[C@@H]1CN(C)Cc1ccc(C(=O)O)cc1	.	-0.7	-3.5	.
CCOC(=O)n1c(=O)n(Cc2c(Cl)cccc2Cl)c2ccccc21	-1.5	-4.6	175.1*	-1.2
CCC(=O)Nc1cc2nn(-c3ccccc3)nc2cc1Cl	6.9	36.4	-8.2	37.6*
COc1ccc(O)c(C(=O)/C=C/c2cc3ccccc3o2)c1	-0.9	-10.8	13.2	0.6
C=CCn1c(O)c(N=Nc2ccccc2[N+](=O)[O-])c2ccccc21	.	57.9*	5.8	1.3
CO[C@H]1CN(C)C(=O)c2cc(NC(=O)c3ccccc3)ccc2OC[C@@H](C)N(CC2CC2)C[C@@H]1C	.	2.0	5.0	.
CC(C)Oc1cc(O)c2c(=O)c(-c3ccc(O)cc3)coc2c1	52.3	1.8	-13.7	8.1
CCc1ccc(N2C(=O)Cc3c2nc(N)c(C#N)c3N)cc1	29.2	53.3*	-48.5	14.8
Cc1ccc(S(=O)(=O)N(C)C[C@H]2Oc3ccc(NS(=O)(=O)c4cn(C)cn4)cc3CC(=O)N([C@H](C)CO)C[C@@H]2C)cc1	.	1.9	0.2	.
C[C@H]1CCCCO[C@H](CN(C)C(=O)Nc2ccc(F)cc2)[C@@H](C)CN([C@@H](C)CO)C(=O)c2cc(NC(=O)Nc3ccccc3)ccc2O1	.	5.4	10.8	.
CCOC(=O)c1ccc2[nH]c3ccccc3c2c1	47.6	62.0*	6.3	0.0
C[C@@H]1CN([C@H](C)CO)C(=O)c2cc(C3=CCCCC3)cnc2O[C@H]1CN(C)Cc1ccccn1	.	3.5	6.6	.
Clc1ccccc1OCc1nnc(-c2ccccc2)o1	88.2*	.	.	?
COc1ccc(-c2ccc(-c3noc(C)n3)c(OC)n2)cc1	90.9*	?	-61.1	.
C/C=C/c1ccc2c(c1)O[C@H](CN(C)C)[C@@H](C)CN([C@@H](C)CO)S2(=O)=O	.	-2.6	-1.1	.
Cc1cccc(NC(=O)CSc2nc3ccccc3o2)c1	.	46.8*	0.0	.
c1ccc(COc2ccc(-c3csnn3)cc2)cc1	93.9*	47.0*	-6.7	.
Cc1cc2oc(=O)cc(CN3CCC(C)CC3)c2cc1Cl	23.9	58.3*	26.1	4.2
COc1ccc(NC(=O)C2C(=O)N(CCO)C3(C)CC2c2ccccc2O3)cc1 (centres undefined)	2.1	25.6*!	.	4.5
COc1ccc2c(CN3CCCCCCC3)cc(=O)oc2c1	.	48.5*	-12.4	1.2
C[C@@H]1CN([C@@H](C)CO)C(=O)c2cccc(NC(=O)Nc3ccc(C(F)(F)F)cc3)c2O[C@H]1CN(C)Cc1ccc(C(=O)O)cc1	.	2.5	.	.
CCOc1ccc2nc(N3CCC(C(=O)N4CCN(C5CCCCC5)CC4)CC3)sc2c1	-2.2	64.7*	-1.8	-4.1
Cc1cccc(C(=O)NN(C)c2nc(-c3ccccc3)nnc2C(F)(F)F)c1	-17.8	-0.7	-15.4	-1.9
SMILES	MITF TRPM1 HTS	esBAF inh	C2C12 statin	Wnt act
CC(C)(C)C(=O)c1sc(Nc2ccccc2)nc1N	122.0*	56.9*	-41.5	0.0
CSc1ccc(/C=C/C(=O)c2ccc(O)cc2)cc1	93.9*	.	.	.
CCc1ccc(NC(=O)Nc2cccc(OC)c2)cc1	50.6	62.1*	5.0	-3.5
CCN1CCN(c2ncnc3c2cnn3-c2ccccc2)CC1	86.9*	20.9	.	-2.0
Cc1ccc(C)c(OCc2nc(-c3cccnc3)no2)c1	35.3	16.3	11.9	.
O=C(C[C@@H]1C=C[C@@H](NC(=O)Nc2ccc3c(c2)OCO3)[C@H](CO)O1)NCCCN1CCOCC1	.	6.5	-4.2	.
O=C(Nc1ccc2c(c1)OCCO2)c1cccc2nc3ccccc3nc12	-72.3	-9.4	73.9*	.
O=C(Nc1nccs1)c1ccc2c(=O)n3c(nc2c1)CCCCC3	35.6	52.8*	-3.6	15.1
CCc1c(C(=O)Nc2ccc(C)c(C)c2)[nH]c(C)c1C(C)=O	88.5*	70.8*	-0.3	11.8
Cc1ccc(S(=O)(=O)Nc2ccc3c(c2)CC(=O)N([C@@H](C)CO)C[C@@H](C)[C@H](CN(C)C(=O)NC2CCCCC2)O3)cc1	.	2.3	-10.1	.
CCOC(=O)C(=O)Cc1nc2ccccc2s1	-1.8	.	.	10.0

Screens deposited in PubChem by Broad Institute.
